In PubChem BioAssay AID1347426 (Functional Genomics Laboratory (NCATS/FGL), 2020) one finds median seed-adjusted z-score data, which are given here for 30 sequences.

The campaign covered roughly 31,000 sequences. About 1,400 (4.5%) were called active.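 How the source made its calls: active means median seed-adjusted z-score above 1 or below -1; inactive means the rest.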 The full list was thinned out, with actives kept by preference.

A short description of this experiment: Novel Modifiers of Survival Motor Neuron (SMN) Protein: Gene Identification via Genome-wide siRNA Screen.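 Further: luminescence tracks full-length SMN protein made from the SMN2 reporter.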 The note with it: HEK293T SMN2-luciferase reporter, siRNA knockdown, 72 h; actives lie on both sides. In a few lines: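 Steps: spot 1 pmol siRNA, add Lipofectamine RNAiMax in serum-free DMEM, seed HEK293T SMN2–luciferase reporter cells; incubate 72 h at 37 °C; add ONE-Glo; normalize luminescence to control siRNA, log10, MAD. Candidates: |MAD| > 1.0.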
Background: Reporter assays use an easily measured gene product as a stand-in for the process of interest.
In the case of GUGCUUCAGUAGGUAUGUATT against ASNS, the median seed-adjusted z-score was -1.1 (active).
The same measure for AGACACCUCCUAGGACUAUTT against MZF1: 0.215 (inactive); for GGCUAGUGAUAUACUAUAUTT against RPS6KA6: -0.0821 (inactive).
With CCACUACGGUGUUCAUGCATT against PPARD the figure was 0.0283 (inactive); with GCAAAUCAGAGGUUCAGAUTT against SQLE, -1.14 (active); with CGCUUACAAGGUCAACAUUTT against S1PR3, -0.0931 (inactive).
With GUACCUGCGGGAUUACUCATT against CCT7 the figure was -0.246 (inactive).
With GCACGAAAAUCCCGACAUATT against DDX54, the median seed-adjusted z-score is 0 (inactive).
The same measure for CCUGAUUACUAUAAGAUCATT against BRD4: 1.13 (active); for GAAAUUUGCGUGUGGAGUATT against TP53: 0.214 (inactive).
With CGAGCAAUUUAGAGACUUATT against PCDHGA3 the figure was 0.27 (inactive).
The same measure for AUAACUACCUGAUCAAGAATT against YWHAG: 1.98 (active); for AGAUGUACGAGGAAAAGUATT against WNK4: 0.385 (inactive); for GACCAAGCGCAAAACCAAATT against HOMEZ: -0.0614 (inactive).
On to GGACCAGUCUGCCUAUGUATT against NXF5, for which the median seed-adjusted z-score is -0.396 (inactive).
As for ACAUGAUCUUGGACCUGGATT against CSNK2B, the median seed-adjusted z-score was -1.62 (active).
With GCUACGAUCACAUUACGAATT against JARID1D the figure was 0.293 (inactive); with GGAUAUUACAGCUAUUUGATT against USP10, 0.182 (inactive); with GCCUCUAUUUGAUAAGCGATT against NAP1L1, 0.263 (inactive).
As to GCAUCCCACUACUACAAAUTT against KSR2, the median seed-adjusted z-score is -0.371 (inactive).
With AGAUUAAGAUGUUCUACGATT against ADI1 the figure was 0.0593 (inactive); with GCAAUGAGAUGAACACCGATT against NPEPL1, 1.12 (active); with CCUGUGCUGUUAUGAAGCUTT against APC2, 0.00354 (inactive).
The same measure for AGGUGAAACUUCGAAGACATT against TRPM3: -0.633 (inactive).
The same measure for GUCCCGCAGAUUCAACAAATT against SSBP3: 0.00592 (inactive); for GAUUAUAAGUAUCUACGUUTT against GTPBP4: 1.01 (active); for GCAGGUACAUGUCUUGUCUTT against SPRY2: 0.148 (inactive).
CGAAUGCUGAGGCUACAAATT against SLC9A5: the median seed-adjusted z-score is -0.545 (inactive).
Turning to GGAGGGACAAGAUCAACAATT against USF2, the median seed-adjusted z-score is 0.352 (inactive).
With ACUUCAACGUGACCACAGATT against PNPLA6 the figure was 0.309 (inactive).
